This is part of a sample that, as a whole, favours compounds with a hit. Of some 83,000 tested, about 20% had one in any assay.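 Plates (96-well) were seeded with cells, treated with compound at one concentration, and incubated for 48 hours before percent growth was determined.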 Values without a mark were called inactive. The source made the active and inactive calls. The calls were made as follows: active = growth percent below 10; inactive = the rest.

Common to all, as to assay: NCI-60 one-dose screen, 48 h (100 = growth as untreated, 0 = no growth, -100 = all killed)
What all share (settings): 10 µM unless noted

Assay [1] has as its system SR leukemia.
The subject of assay [2] is RPMI-8226 leukemia.
For assay [3], the system named is OVCAR-8 ovarian.
Assay [4] relates to OVCAR-5 ovarian.
Assay [5] has as its system OVCAR-4 ovarian.
For assay [6], the system named is SK-OV-3 ovarian.
In assay [7] the test system is OVCAR-3 ovarian.
Assay [8] has as its system HS 578T breast.
In assay [9] the test system is T-47D breast.
Assay [10] concerns BT-549 breast.
Assay [11] has as its system MDA-MB-435 melanoma.
For assay [12], the system named is SW-620 colon.
The test system of assay [13] is MCF7 breast.
Assay [14] relates to HCC-2998 colon.
Assay [15] has as its system KM12 colon.
In assay [16] the test system is IGROV1 ovarian.
The test system of assay [17] is NCI/ADR-RES ovarian.
Assay [18] has as its system HCT-116 colon.

For `COc1ccc(-c2cn(-c3cccc(C(=O)/C=C/c4cc(OC)c(OC)c(OC)c4)c3)c(=O)[nH]2)cc1OC`, the growth was 6.01% (active) in assay [1]; 6.95% (active) in [2]; 64.9% in assay [3]; 93.6% in assay [4]; 85.7% in assay [5]; 82.7% in assay [6]. Besides, the growth in assay [7] is 98.2%; in assay [8], 87.9%; in assay [9], 62.9%; in [10], 85%; in assay [11], 83.2%; in assay [12], 94.5%. Further, the figures for the growth in assay [13], in [14] and in assay [15] were 53.3%, 103% and 70.9%, respectively.

As for `COc1ccc2cc(-c3ccc(-c4ccc(C(=N)N)cc4)s3)ccc2c1`, the growth in assay [1] was 30.4%; in assay [2], 91%; in assay [3] it was 101%; in assay [4], 103%; in assay [5], 97.3%; in assay [16] it was 69.6%. Also, the growth in assay [7] was -15.4% (active); in assay [8], 105%; in assay [17] it was 106%; in assay [9] it was 91.2%; in [10] it was 97.9%; in [11] it was 108%. Also, the growth was 84.6% in assay [12], 71.3% in assay [18], 101% in [14] and 66.4% in [15].

In the case of `Cc1ccc(-c2cc3nc(C(Cl)Cl)nc(-c4cccnc4)n3n2)cc1`, the growth in [1] is 14.6%; in [2], 16.5%; in [3], 22.7%; in assay [4], 24.2%; in assay [5] it was 9.57% (active); in assay [16], 33.6%. Besides, the growth in [7] was -40.7% (active); in [8], 28.3%; in assay [17], -3.44% (active); in assay [9], 37.9%; in assay [10], 73.4%; in [11], 1.09% (active). Further, the growth in assay [12] is 0.933% (active); in assay [13] it was 41.5%; in assay [18], 6.32% (active); in assay [14], -53.9% (active); in [15], -35.4% (active).

As for `COc1cccc(CC(C)=C(c2ccc(OCCN(C)C)cc2)c2ccc(OCCN(C)C)cc2)c1`, the growth in assay [1] was -17% (active); in [2], -31.1% (active); in [3] it was -2.71% (active); in assay [4] it was 21.2%; in assay [6] it was 70.2%; in assay [16], 8.66% (active). Moreover, the growth in assay [7] is -17.8% (active); in assay [8], 42.4%; in assay [17], 19%; in assay [9], -72.7% (active); in assay [10] it was 72.2%; in assay [12], -61.6% (active). Also, the growth in assay [13] is -55.7% (active); in assay [18] it was -74.3% (active); in assay [14], -15.3% (active); in assay [15] it was -1.23% (active).

Regarding `COc1ccc(-c2c(-c3cc(OC)c4c(c3)OCO4)noc2N)cc1`, the growth in assay [1] was -7.43% (active); in assay [2] it was 23.8%; in assay [3], 9.5% (active); in [5], 34.4%; in assay [6] it was 4.02% (active); in assay [16] it was 14.6%. Also, the growth in assay [7] was -47.3% (active); in assay [8], 28%; in assay [17] it was 13.8%; in assay [9], 37.3%; in assay [10], 20.7%; in [11] it was -38.9% (active). Moreover, the growth in [12] was 21%; in [13], 14.2%; in assay [18] it was 6.02% (active); in [14], 15.8%; in assay [15] it was 3.59% (active).

For `COC(=O)C1CCCN1C(=O)[C@@H]1CCCN1C(=O)[C@H](Cc1c[nH]c2ccccc12)NC(=S)Nc1cc(C(F)(F)F)cc(C(F)(F)F)c1` (stereo partly specified), the growth is 0.677% (active) in assay [1]; 36.6% in assay [2]; 42.7% in assay [3]; 61.1% in assay [5]; 87.4% in assay [6]; 47.1% in [16]. The growth in assay [7] was 57.2%; in assay [8], 65.4%; in assay [17], 52.6%; in assay [9] it was 49.8%; in assay [10], 70.3%; in assay [11], 45%. Also, the growth was 69.9% in [12]; 38.8% in assay [13]; 37.3% in assay [18]; 15% in [14]; 25.2% in assay [15].

On to `COc1ccc(/C=C(\C#N)c2cc(OC)c3c(c2)OCO3)cc1`, for which the growth is 1.82% (active) in assay [1]; 28.6% in assay [2]; 24.3% in assay [3]; 39% in assay [5]; 8.7% (active) in assay [6]; 16.3% in assay [16]. The growth was -42.7% (active) in assay [7]; 28.5% in assay [8]; 7.74% (active) in assay [17]; 62.3% in [9]; 30.9% in [10]; -17.6% (active) in [11]. The growth in [12] is 24.4%; in assay [13] it was 17.4%; in assay [18], 6.05% (active); in assay [14], 15.7%; in assay [15], 5.15% (active).

Turning to `COc1ccc2c(c1)C(c1cc(OC)c3c(c1)OCO3)C1=C(COC1=O)N2` (stereo unspecified), the growth in assay [1] is 6.1% (active); in assay [2] it was 22.1%; in [3], 19%; in assay [5] it was 41.2%; in assay [6] it was 16.2%; in assay [16], 28.8%. Moreover, the growth in assay [7] was -44% (active); in [8], 21%; in assay [17], 2.82% (active); in [9] it was 52.4%; in [10] it was 23.4%; in assay [11], -13.5% (active). In addition, the growth in assay [12] was 23.3%; in assay [13], 16.2%; in [18] it was 12.7%; in assay [14], 10.6%; in assay [15], 9.2% (active).

`Cc1ccc(S(=O)(=O)n2cc(C(=O)C(=O)N3CCOCC3)c3ccccc32)cc1`: the growth in assay [1] was 77.8%; in assay [2], 59.6%; in assay [3], 91.5%; in assay [4] it was 85.7%; in assay [6], 97.9%; in [7], 91.4%. The growth in [8] was 101%; in assay [17] it was 75.1%; in [9], 74.8%; in assay [10], 87.5%; in assay [11], 104%; in assay [12] it was 101%. In addition, the growth is 99.4% in [13], 87.1% in assay [18], 99.6% in assay [14] and 98.7% in [15].

Take `COc1ccc2c(c1)[nH]c(=O)c1c3cc(OC)ccc3cn21`: the growth was 20.4% in assay [1]; -63.2% (active) in assay [2]; 4.9% (active) in assay [3]; 25.9% in [4]; 42.4% in assay [6]; 16.8% in assay [16]. Further, the growth in assay [17] is 21.5%; in [9], 13.6%; in assay [10], 36.8%; in assay [11] it was -9.37% (active); in assay [12], -2.37% (active); in [13] it was 14.1%. For the same molecule, the growth in [18] is -89% (active); in [14], 32.1%; in [15] it was -13.1% (active).

Consider `CCN(CC)CCC(CNc1c2ccc(Cl)cc2nc2ccc(OC)cc12)c1ccccc1` (stereo unspecified), for which the growth in assay [1] is -6.4% (active); in [2] it was -23.6% (active); in assay [3] it was -15.1% (active); in assay [4], -9.48% (active); in [6], 35.3%; in assay [16] it was -10.5% (active). For the same molecule, the growth is -30.5% (active) in assay [7]; -27.6% (active) in assay [8]; -1.8% (active) in [17]; -58.8% (active) in assay [9]; -80.4% (active) in [11]; -49.7% (active) in [12]. Further, the growth is -38.6% (active) in assay [13], -36% (active) in assay [18], -72% (active) in assay [14] and -24.1% (active) in assay [15].

`O=C(Nc1ccncc1)C(=O)c1cn(S(=O)(=O)c2ccc(Cl)cc2)c2ccccc12`: the growth in [1] is 28.3%; in [2], 31.4%; in [3] it was 42.5%; in assay [4], 64.7%; in assay [6], 91.7%; in assay [16] it was 39.7%. Moreover, the growth was -22.3% (active) in assay [7]; 13.5% in assay [8]; -4.89% (active) in assay [17]; 41.2% in assay [9]; 39.2% in [10]; 0.272% (active) in [11]. Besides, the growth was 10.4% in assay [12], 16.8% in [13], 15.3% in assay [18] and 19.8% in assay [15].

Regarding `COc1ccc(NC(=O)CSc2nc(-c3ccc(OC)c(OC)c3)cc(-c3cc(OC)c(OC)c(OC)c3)n2)cc1`, the growth is 104% in [1]; 78.2% in assay [2]; 94.2% in [3]; 99.1% in assay [4]; 109% in [6]; 122% in [16]. Further, the growth in [7] was 114%; in [8], 90.8%; in assay [17] it was 98.7%; in [10], 95.5%; in [11], 112%; in assay [12], 105%. For the same molecule, the growth in [13] was 94%; in assay [18] it was 90.3%; in assay [14] it was 111%; in assay [15], 98.4%.
